# Test results as given in the supplement of paper PMC4466140.
# Key:
# Assay in all cases: SPOT peptide array binding signal intensity (averaged, normalized) (arbitrary units (background-subtracted, floor 0; scale differs between SH3 domains)); higher = stronger binding of the SH3 domain to the peptide
# AgAbp1 = target: AgAbp1
# How it was run: (§1)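 GST-fused SH3 domains, from four yeast species, were produced in E. coli BL21(DE3) and captured on glutathione Sepharose. Membranes of cellulose carrying synthetic 15-mer peptides, in which cysteines had been replaced by serines, were exposed to each domain at 10 μg/ml overnight at 4°C in TBS-based blocking buffer. After anti-GST antibody, an HRP anti-mouse secondary and luminol, spots were imaged and quantified using Genespotter. Binding signal is normalized and background-subtracted spot intensity, averaged over replicates, in arbitrary units that differ between domains.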
# AgBbc1 = target: AgBbc1
# How it was run: as §1
# AgBem1-D1 = target: AgBem1-D1
# How it was run: as §1
# AgBzz1-D1 = target: AgBzz1-D1
# How it was run: as §1
# AgBzz1-D2 = target: AgBzz1-D2
# How it was run: as §1
# AgCyk3 = target: AgCyk3
# How it was run: as §1
# AgFus1 = target: AgFus1
# How it was run: as §1
# AgHof1 = target: AgHof1
# How it was run: as §1
# AgHse1 = target: AgHse1
# How it was run: as §1
# AgLsb1 = target: AgLsb1
# How it was run: as §1
# AgLsb4 = target: AgLsb4
# How it was run: as §1
# AgMyo5 = target: AgMyo5
# How it was run: as §1
# AgNbp2 = target: AgNbp2
# How it was run: as §1
# AgRvs167 = target: AgRvs167
# How it was run: as §1
# AgSho1 = target: AgSho1
# How it was run: as §1
# AgSla1-D1-D2 = target: AgSla1-D1-D2
# How it was run: as §1
# AgSla1-D3 = target: AgSla1-D3
# How it was run: as §1
# CaAbp1-D1 = target: CaAbp1-D1
# How it was run: as §1
# CaAbp1-D2 = target: CaAbp1-D2
# How it was run: as §1
# CaBbc1 = target: CaBbc1
# How it was run: as §1
# CaBem1-D1 = target: CaBem1-D1
# How it was run: as §1
# CaBzz1-D1 = target: CaBzz1-D1
# How it was run: as §1
# CaBzz1-D2 = target: CaBzz1-D2
# How it was run: as §1
# CaCyk3 = target: CaCyk3
# How it was run: as §1
# CaFus1 = target: CaFus1
# How it was run: as §1
# CaHof1 = target: CaHof1
# How it was run: as §1
# CaHse1 = target: CaHse1
# How it was run: as §1
# CaLsb1 = target: CaLsb1
# How it was run: as §1
# CaLsb4 = target: CaLsb4
# How it was run: as §1
# CaMyo5 = target: CaMyo5
# How it was run: as §1
# CaNbp2 = target: CaNbp2
# How it was run: as §1
# CaRvs167 = target: CaRvs167
# How it was run: as §1
# CaRvs167-3 = target: CaRvs167-3
# How it was run: as §1
# CaSho1 = target: CaSho1
# How it was run: as §1
# CaSla1-D1-D2 = target: CaSla1-D1-D2
# How it was run: as §1
# CaSla1-D3 = target: CaSla1-D3
# How it was run: as §1
# ScAbp1 = target: ScAbp1
# How it was run: as §1
# ScBbc1 = target: ScBbc1
# How it was run: as §1
# ScBem1-D1 = target: ScBem1-D1
# How it was run: as §1
# ScBzz1-D1 = target: ScBzz1-D1
# How it was run: as §1
# ScBzz1-D2 = target: ScBzz1-D2
# How it was run: as §1
# ScCyk3 = target: ScCyk3
# How it was run: as §1
# ScFus1 = target: ScFus1
# How it was run: as §1
# ScHof1 = target: ScHof1
# How it was run: as §1
# ScHse1 = target: ScHse1
# How it was run: as §1
# ScLsb1 = target: ScLsb1
# How it was run: as §1
# ScLsb2 = target: ScLsb2
# How it was run: as §1
# ScLsb3 = target: ScLsb3
# How it was run: as §1
# ScLsb4 = target: ScLsb4
# How it was run: as §1
# ScMyo3 = target: ScMyo3
# How it was run: as §1
# ScMyo5 = target: ScMyo5
# How it was run: as §1
# ScNbp2 = target: ScNbp2
# How it was run: as §1
# ScPex13 = target: ScPex13
# How it was run: as §1
# ScRvs167 = target: ScRvs167
# How it was run: as §1
# ScSho1 = target: ScSho1
# How it was run: as §1
# ScSla1-D1-D2 = target: ScSla1-D1-D2
# How it was run: as §1
# ScSla1-D3 = target: ScSla1-D3
# How it was run: as §1
# SpAbp1-D1 = target: SpAbp1-D1
# How it was run: as §1
# SpBbc1 = target: SpBbc1
# How it was run: as §1
# SpBzz1-D1 = target: SpBzz1-D1
# How it was run: as §1
# SpBzz1-D2 = target: SpBzz1-D2
# How it was run: as §1
# SpCyk3 = target: SpCyk3
# How it was run: as §1
# SpHof1 = target: SpHof1
# How it was run: as §1
# SpHof1-2 = target: SpHof1-2
# How it was run: as §1
# SpHof1-3 = target: SpHof1-3
# How it was run: as §1
# SpHse1 = target: SpHse1
# How it was run: as §1
# SpLsb1 = target: SpLsb1
# How it was run: as §1
# SpLsb4 = target: SpLsb4
# How it was run: as §1
# SpMyo1 = target: SpMyo1
# How it was run: as §1
# SpNbp2 = target: SpNbp2
# How it was run: as §1
# SpPex13 = target: SpPex13
# How it was run: as §1
# SpRvs167 = target: SpRvs167
# How it was run: as §1
# SpSla1-D1-D2 = target: SpSla1-D1-D2
# How it was run: as §1
# SpSla1-D3 = target: SpSla1-D3
# How it was run: as §1
binder,measurement,setting,value
LLGRKRPVMERVVDI,SPOT peptide array binding signal intensity,AgAbp1,≤ 0
same,SPOT peptide array binding signal intensity,AgBbc1,27
same,SPOT peptide array binding signal intensity,AgBem1-D1,41
same,SPOT peptide array binding signal intensity,AgBzz1-D1,47
same,SPOT peptide array binding signal intensity,AgBzz1-D2,35
same,SPOT peptide array binding signal intensity,AgCyk3,1
same,SPOT peptide array binding signal intensity,AgFus1,142
same,SPOT peptide array binding signal intensity,AgHof1,2.5
same,SPOT peptide array binding signal intensity,AgHse1,586
same,SPOT peptide array binding signal intensity,AgLsb1,0.25
same,SPOT peptide array binding signal intensity,AgLsb4,65.5
same,SPOT peptide array binding signal intensity,AgMyo5,3.5
same,SPOT peptide array binding signal intensity,AgNbp2,144
same,SPOT peptide array binding signal intensity,AgRvs167,3.67
same,SPOT peptide array binding signal intensity,AgSho1,76.5
same,SPOT peptide array binding signal intensity,AgSla1-D1-D2,18
same,SPOT peptide array binding signal intensity,AgSla1-D3,0.5
same,SPOT peptide array binding signal intensity,CaAbp1-D1,21
same,SPOT peptide array binding signal intensity,CaAbp1-D2,51
same,SPOT peptide array binding signal intensity,CaBbc1,99.5
same,SPOT peptide array binding signal intensity,CaBem1-D1,60.5
same,SPOT peptide array binding signal intensity,CaBzz1-D1,236
same,SPOT peptide array binding signal intensity,CaBzz1-D2,63.5
same,SPOT peptide array binding signal intensity,CaCyk3,46
same,SPOT peptide array binding signal intensity,CaFus1,398
same,SPOT peptide array binding signal intensity,CaHof1,0.5
same,SPOT peptide array binding signal intensity,CaHse1,54
same,SPOT peptide array binding signal intensity,CaLsb1,≤ 0
same,SPOT peptide array binding signal intensity,CaLsb4,163
same,SPOT peptide array binding signal intensity,CaMyo5,10.8
NRARYLPQNPDIIAG,SPOT peptide array binding signal intensity,AgAbp1,≤ 0
same,SPOT peptide array binding signal intensity,AgBbc1,≤ 0
same,SPOT peptide array binding signal intensity,AgBem1-D1,≤ 0
same,SPOT peptide array binding signal intensity,AgBzz1-D1,9
same,SPOT peptide array binding signal intensity,AgBzz1-D2,19
same,SPOT peptide array binding signal intensity,AgCyk3,≤ 0
same,SPOT peptide array binding signal intensity,AgFus1,8
same,SPOT peptide array binding signal intensity,AgHof1,3.5
same,SPOT peptide array binding signal intensity,AgHse1,85
same,SPOT peptide array binding signal intensity,AgLsb1,1
same,SPOT peptide array binding signal intensity,AgLsb4,7
same,SPOT peptide array binding signal intensity,AgMyo5,0.5
same,SPOT peptide array binding signal intensity,AgNbp2,≤ 0
same,SPOT peptide array binding signal intensity,AgRvs167,0.5
same,SPOT peptide array binding signal intensity,AgSho1,1
same,SPOT peptide array binding signal intensity,AgSla1-D1-D2,2
same,SPOT peptide array binding signal intensity,AgSla1-D3,3.25
same,SPOT peptide array binding signal intensity,CaAbp1-D1,≤ 0
same,SPOT peptide array binding signal intensity,CaAbp1-D2,≤ 0
same,SPOT peptide array binding signal intensity,CaBbc1,≤ 0
same,SPOT peptide array binding signal intensity,CaBem1-D1,≤ 0
same,SPOT peptide array binding signal intensity,CaBzz1-D1,58
same,SPOT peptide array binding signal intensity,CaBzz1-D2,26.5
same,SPOT peptide array binding signal intensity,CaCyk3,≤ 0
same,SPOT peptide array binding signal intensity,CaFus1,29
same,SPOT peptide array binding signal intensity,CaHof1,≤ 0
same,SPOT peptide array binding signal intensity,CaHse1,13.8
same,SPOT peptide array binding signal intensity,CaLsb1,1
same,SPOT peptide array binding signal intensity,CaLsb4,4
same,SPOT peptide array binding signal intensity,CaMyo5,4.25
same,SPOT peptide array binding signal intensity,CaNbp2,59
same,SPOT peptide array binding signal intensity,CaRvs167,4.17
same,SPOT peptide array binding signal intensity,CaRvs167-3,1.75
same,SPOT peptide array binding signal intensity,CaSho1,17.5
same,SPOT peptide array binding signal intensity,CaSla1-D1-D2,≤ 0
same,SPOT peptide array binding signal intensity,CaSla1-D3,≤ 0
same,SPOT peptide array binding signal intensity,ScAbp1,7.5
same,SPOT peptide array binding signal intensity,ScBbc1,≤ 0
same,SPOT peptide array binding signal intensity,ScBem1-D1,7
same,SPOT peptide array binding signal intensity,ScBzz1-D1,7
same,SPOT peptide array binding signal intensity,ScBzz1-D2,≤ 0
same,SPOT peptide array binding signal intensity,ScCyk3,3
same,SPOT peptide array binding signal intensity,ScFus1,≤ 0
same,SPOT peptide array binding signal intensity,ScHof1,1.5
same,SPOT peptide array binding signal intensity,ScHse1,647
same,SPOT peptide array binding signal intensity,ScLsb1,1.5
same,SPOT peptide array binding signal intensity,ScLsb2,≤ 0
same,SPOT peptide array binding signal intensity,ScLsb3,58
same,SPOT peptide array binding signal intensity,ScLsb4,≤ 0
same,SPOT peptide array binding signal intensity,ScMyo3,≤ 0
same,SPOT peptide array binding signal intensity,ScMyo5,9.25
same,SPOT peptide array binding signal intensity,ScNbp2,≤ 0
same,SPOT peptide array binding signal intensity,ScPex13,2.75
same,SPOT peptide array binding signal intensity,ScRvs167,5.83
same,SPOT peptide array binding signal intensity,ScSho1,87.5
same,SPOT peptide array binding signal intensity,ScSla1-D1-D2,≤ 0
same,SPOT peptide array binding signal intensity,ScSla1-D3,≤ 0
same,SPOT peptide array binding signal intensity,SpAbp1-D1,≤ 0
same,SPOT peptide array binding signal intensity,SpBbc1,≤ 0
same,SPOT peptide array binding signal intensity,SpBzz1-D1,31.5
same,SPOT peptide array binding signal intensity,SpBzz1-D2,0.75
same,SPOT peptide array binding signal intensity,SpCyk3,≤ 0
same,SPOT peptide array binding signal intensity,SpHof1,32.8
same,SPOT peptide array binding signal intensity,SpHof1-2,13
same,SPOT peptide array binding signal intensity,SpHof1-3,251
same,SPOT peptide array binding signal intensity,SpHse1,204
same,SPOT peptide array binding signal intensity,SpLsb1,2
same,SPOT peptide array binding signal intensity,SpLsb4,38
same,SPOT peptide array binding signal intensity,SpMyo1,7
same,SPOT peptide array binding signal intensity,SpNbp2,3
same,SPOT peptide array binding signal intensity,SpPex13,1
same,SPOT peptide array binding signal intensity,SpRvs167,5.67
same,SPOT peptide array binding signal intensity,SpSla1-D1-D2,≤ 0
same,SPOT peptide array binding signal intensity,SpSla1-D3,≤ 0
